What all share (test): HT-SELEX; high values mean tight binding
Common to all, as to settings: protein: recombinant; vector His6-GST; dsDNA, one strand shown

One experiment addresses T1, SALL4 ZFC4 WT (HT-SELEX) (Mus musculus, UniProt Q8BX22 870-940).
T1 sequence: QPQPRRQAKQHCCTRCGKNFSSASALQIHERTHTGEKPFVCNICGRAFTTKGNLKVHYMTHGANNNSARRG
The procedure, abridged:
(§1)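 Binding signal is expressed as fold change in each canonical k-mer's read fraction over the initial random library. To obtain it, 1 µg of purified recombinant mouse SALL4 zinc finger cluster 4 (residues 870–940) was incubated for 10 min at room temperature with library DNA (1.5 µg first cycle, 200 ng later cycles) in 100 µl of 10 mM Tris–HCl pH 7.5, 50 mM NaCl, poly(dI-dC) and DTT. Ni2+ bead-captured complexes went through washing, PCR amplification and reselection for up to 6 cycles, in triplicate, before MiSeq sequencing and scanning for 6-mers.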

The target in experiment [1] is T2, SALL4 ZFC4 R900W (HT-SELEX) (Mus musculus, UniProt Q8BX22 870-940, R900W).
T2 sequence: T1 sequence with R31W
In short, it runs like this: as §1

Experiment [2] has as its target T3, SALL4 ZFC4 G921D (HT-SELEX) (Mus musculus, UniProt Q8BX22 870-940, G921D).
T3 sequence: T1 sequence with G52D
The procedure, abridged: as §1

Residue numbers refer to the chain shown, from its start.

As to CCAGAA, the figures for the binding signal (in the experiment with SALL4 ZFC4 WT (HT-SELEX); in experiment [1]; in experiment [2]) were 0.726 ± 0.028 fold-change vs cycle 0, 0.821 ± 0.0147 fold-change vs cycle 0 and 0.852 ± 0.0285 fold-change vs cycle 0, respectively.
For ACTGGG, the binding signal stood at 0.468 ± 0.0365 fold-change vs cycle 0 with SALL4 ZFC4 WT (HT-SELEX), 0.547 ± 0.0062 fold-change vs cycle 0 in experiment [1] and 0.615 ± 0.0193 fold-change vs cycle 0 in experiment [2].
Turning to AACATA, the binding signal with SALL4 ZFC4 WT (HT-SELEX) stood at 2.08 ± 0.152 fold-change vs cycle 0; in experiment [1] it was 1.96 ± 0.129 fold-change vs cycle 0; in experiment [2], 1.76 ± 0.196 fold-change vs cycle 0.
In the case of AACATT, the binding signal with SALL4 ZFC4 WT (HT-SELEX) amounted to 1.95 ± 0.0486 fold-change vs cycle 0; in experiment [1] it was 1.96 ± 0.0488 fold-change vs cycle 0; in experiment [2], 1.79 ± 0.136 fold-change vs cycle 0.
With AACCTG, the binding signal in the experiment with SALL4 ZFC4 WT (HT-SELEX) was found to be 0.802 ± 0.0637 fold-change vs cycle 0; in experiment [1], 0.917 ± 0.053 fold-change vs cycle 0; in experiment [2], 0.952 ± 0.0288 fold-change vs cycle 0.
In the case of AACCCC, the binding signal is 0.459 ± 0.0283 fold-change vs cycle 0 in the experiment with SALL4 ZFC4 WT (HT-SELEX), 0.547 ± 0.00959 fold-change vs cycle 0 in experiment [1] and 0.617 ± 0.0497 fold-change vs cycle 0 in experiment [2].
For CCTACG, in that order: 0.357 ± 0.0238 fold-change vs cycle 0, 0.443 ± 0.0174 fold-change vs cycle 0 and 0.524 ± 0.0668 fold-change vs cycle 0.
With GTTTCA, the binding signal in the experiment with SALL4 ZFC4 WT (HT-SELEX) is 1.26 ± 0.0534 fold-change vs cycle 0; in experiment [1], 1.32 ± 0.0266 fold-change vs cycle 0; in experiment [2] it was 1.31 ± 0.0949 fold-change vs cycle 0.
As for CAGTGG, the binding signal with SALL4 ZFC4 WT (HT-SELEX) worked out at 0.426 ± 0.0423 fold-change vs cycle 0; in experiment [1] it was 0.497 ± 0.0328 fold-change vs cycle 0; in experiment [2] it was 0.595 ± 0.0248 fold-change vs cycle 0.
With GCCTTA, the binding signal in the experiment with SALL4 ZFC4 WT (HT-SELEX) amounted to 0.573 ± 0.0273 fold-change vs cycle 0; in experiment [1], 0.685 ± 0.0271 fold-change vs cycle 0; in experiment [2], 0.783 ± 0.0268 fold-change vs cycle 0.
As for AGGAAA, the figures for the binding signal (in the experiment with SALL4 ZFC4 WT (HT-SELEX); in experiment [1]; in experiment [2]) were 1.31 ± 0.0867 fold-change vs cycle 0, 1.43 ± 0.085 fold-change vs cycle 0 and 1.35 ± 0.118 fold-change vs cycle 0, respectively.
For the sequence CATGTC, the binding signal in the experiment with SALL4 ZFC4 WT (HT-SELEX) turned out to be 0.763 ± 0.0529 fold-change vs cycle 0; in experiment [1], 0.908 ± 0.0423 fold-change vs cycle 0; in experiment [2], 0.939 ± 0.0158 fold-change vs cycle 0.
For GATGTA, in that order: 1.358 ± 0.0117 fold-change vs cycle 0, 1.425 ± 0.0112 fold-change vs cycle 0 and 1.34 ± 0.0458 fold-change vs cycle 0.
For ACTATC, the binding signal worked out at 1.35 ± 0.0436 fold-change vs cycle 0 with SALL4 ZFC4 WT (HT-SELEX), 1.45 ± 0.0712 fold-change vs cycle 0 in experiment [1] and 1.39 ± 0.1 fold-change vs cycle 0 in experiment [2].
As to AAATGT, the values for the binding signal (with SALL4 ZFC4 WT (HT-SELEX); in experiment [1]; in experiment [2]) were 1.68 ± 0.0685 fold-change vs cycle 0, 1.7 ± 0.0668 fold-change vs cycle 0 and 1.58 ± 0.133 fold-change vs cycle 0, respectively.
For the sequence GAGTCC, the binding signal in the experiment with SALL4 ZFC4 WT (HT-SELEX) worked out at 0.481 ± 0.0188 fold-change vs cycle 0; in experiment [1], 0.549 ± 0.0274 fold-change vs cycle 0; in experiment [2], 0.669 ± 0.013 fold-change vs cycle 0.
The matching figures for AATATA: 4.74 ± 0.532 fold-change vs cycle 0, 2.49 ± 0.212 fold-change vs cycle 0 and 2.16 ± 0.28 fold-change vs cycle 0.
The matching figures for CATACG: 0.727 ± 0.0223 fold-change vs cycle 0, 0.792 ± 0.0487 fold-change vs cycle 0 and 0.858 ± 0.0517 fold-change vs cycle 0.
Take ACTGTG: the binding signal in the experiment with SALL4 ZFC4 WT (HT-SELEX) is 0.743 ± 0.0431 fold-change vs cycle 0; in experiment [1] it was 0.842 ± 0.0558 fold-change vs cycle 0; in experiment [2] it was 0.876 ± 0.035 fold-change vs cycle 0.
Consider GGGTCA, for which the binding signal with SALL4 ZFC4 WT (HT-SELEX) came to 0.435 ± 0.0224 fold-change vs cycle 0; in experiment [1] it was 0.513 ± 0.0178 fold-change vs cycle 0; in experiment [2], 0.619 ± 0.0472 fold-change vs cycle 0.
For the sequence AACAGC, the figures for the binding signal (with SALL4 ZFC4 WT (HT-SELEX); in experiment [1]; in experiment [2]) were 0.555 ± 0.024 fold-change vs cycle 0, 0.644 ± 0.0188 fold-change vs cycle 0 and 0.761 ± 0.0273 fold-change vs cycle 0, respectively.
ACAGTG: the values for the binding signal (with SALL4 ZFC4 WT (HT-SELEX); in experiment [1]; in experiment [2]) were 0.745 ± 0.062 fold-change vs cycle 0, 0.869 ± 0.0495 fold-change vs cycle 0 and 0.895 ± 0.0488 fold-change vs cycle 0, respectively.
As to TGCCAA, the binding signal was 0.456 ± 0.0199 fold-change vs cycle 0 with SALL4 ZFC4 WT (HT-SELEX), 0.502 ± 0.00872 fold-change vs cycle 0 in experiment [1] and 0.652 ± 0.0602 fold-change vs cycle 0 in experiment [2].
As to ATGGAA, the binding signal with SALL4 ZFC4 WT (HT-SELEX) is 1.5 ± 0.0823 fold-change vs cycle 0; in experiment [1], 1.48 ± 0.0671 fold-change vs cycle 0; in experiment [2], 1.36 ± 0.0808 fold-change vs cycle 0.
On to GCTACA, for which the binding signal was 0.6 ± 0.0288 fold-change vs cycle 0 with SALL4 ZFC4 WT (HT-SELEX), 0.67 ± 0.0106 fold-change vs cycle 0 in experiment [1] and 0.752 ± 0.0182 fold-change vs cycle 0 in experiment [2].
Turning to CCACTC, the binding signal stood at 0.468 ± 0.0131 fold-change vs cycle 0 with SALL4 ZFC4 WT (HT-SELEX), 0.5154 ± 0.00212 fold-change vs cycle 0 in experiment [1] and 0.62 ± 0.0734 fold-change vs cycle 0 in experiment [2].
For CTCCCC, in that order: 0.313 ± 0.0129 fold-change vs cycle 0, 0.36 ± 0.0359 fold-change vs cycle 0 and 0.456 ± 0.0544 fold-change vs cycle 0.
With AAATAT, the values for the binding signal (in the experiment with SALL4 ZFC4 WT (HT-SELEX); in experiment [1]; in experiment [2]) were 5.57 ± 0.542 fold-change vs cycle 0, 2.36 ± 0.147 fold-change vs cycle 0 and 2.07 ± 0.227 fold-change vs cycle 0, respectively.
Consider CGACAA, for which the binding signal with SALL4 ZFC4 WT (HT-SELEX) worked out at 0.4483 ± 0.00206 fold-change vs cycle 0; in experiment [1], 0.523 ± 0.0149 fold-change vs cycle 0; in experiment [2] it was 0.653 ± 0.0169 fold-change vs cycle 0.
With GTGAAA, the binding signal was determined as 1.16 ± 0.0303 fold-change vs cycle 0 with SALL4 ZFC4 WT (HT-SELEX), 1.27 ± 0.0355 fold-change vs cycle 0 in experiment [1] and 1.19 ± 0.0481 fold-change vs cycle 0 in experiment [2].

(Values after publication PMC9838217, “Structure of SALL4 zinc finger domain reveals link between AT-rich DNA binding and Okihiro syndrome”.)
